Shown are actives, neighbours in structure and some others; about 6.9% of the full set was active somewhere.
PLK1 PBD inh = PLK1 (human) polo-box domain binding inhibition | P53350 | Plk1 PBD binding of FITC phosphopeptide, fluorescence polarization | Potency, µM, for inactives: max response, negative = inhibition, actives largely listed as inhibitors | actives 2.8% (n = 360,000) | AID 720504; note: series mostly up to about 57 µM; % is set by controls: 0 for no effect and ±100 for the full control effect; nearly all actives have a fitted effect of over 65% in size
VDR inh = inhibitors of human vitamin D receptor. P11473. VDR-SRC2-3 peptide fluorescence polarization, 2 h. Potency, µM, inactives show max response, negative = inhibition, most hits filed as inhibitors. actives 0.93% (n = 400,000). AID 504847; note: % is set by controls: 0 for no effect and ±100 for the full control effect
Target sequence (P11473 whole entry, looked up): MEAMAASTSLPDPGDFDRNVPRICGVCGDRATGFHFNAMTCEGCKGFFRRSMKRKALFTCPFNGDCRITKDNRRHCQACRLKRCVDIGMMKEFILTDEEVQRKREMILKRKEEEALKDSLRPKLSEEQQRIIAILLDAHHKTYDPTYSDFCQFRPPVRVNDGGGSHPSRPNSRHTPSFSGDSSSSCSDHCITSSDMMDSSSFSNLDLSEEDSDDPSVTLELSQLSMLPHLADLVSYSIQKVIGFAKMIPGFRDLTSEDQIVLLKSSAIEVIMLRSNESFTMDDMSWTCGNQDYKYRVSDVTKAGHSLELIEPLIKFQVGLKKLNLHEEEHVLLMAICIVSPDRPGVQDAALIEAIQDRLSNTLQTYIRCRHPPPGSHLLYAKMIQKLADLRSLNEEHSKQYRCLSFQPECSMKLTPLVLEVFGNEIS
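Fluorescence polarization assay of small-molecule disruption of VDR binding to coregulator peptide SRC2-3. Compounds and controls pin-transferred, then read after 2 h incubation at ambient room temperature.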
L3MBTL1 block = inhibitors of human L3MBTL1. AlphaScreen L3MBTL1–H3K9me1 peptide binding. Potency, µM (doses to about 57.1 µM), for the others: at the highest dose activity, negative = inhibition, hits mostly inhibitors. actives 0.66% (n = 230,000). AID 485360; note: % is set by controls: 0 for no effect and ±100 for the full control effect; nearly all actives have a fitted effect of over 60% in size
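Read-out is AlphaScreen signal from streptavidin donor and nickel chelate acceptor beads (10 ug/mL final each) bridging L3MBTL1 (50 nM) and biotinylated K9-monomethylated H3(1-15) peptide (75 nM), after 30 min compound exposure at room temperature.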
HP1b chromo inh = inhibitors of HP1-beta chromodomain binding to methylated histone tails | P83916 | AlphaScreen HP1-beta / biotin-H3K9me3 peptide binding | Potency, µM (titrated, usually from 114 µM), inactives show at the highest dose activity change, negative = inhibition, actives largely listed as inhibitors | actives 0.56% (n = 390,000) | AID 540317; note: nearly all actives have a fitted effect of over 70% in size
Target sequence (P83916 whole entry, looked up): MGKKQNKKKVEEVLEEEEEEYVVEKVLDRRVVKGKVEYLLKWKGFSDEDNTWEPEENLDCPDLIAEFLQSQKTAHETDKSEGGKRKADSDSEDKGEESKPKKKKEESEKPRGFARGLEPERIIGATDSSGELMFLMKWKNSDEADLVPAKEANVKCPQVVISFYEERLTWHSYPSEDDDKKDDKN
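Compound inhibition of the preformed complex between 50 nM HP1-beta and 50 nM biotinylated H3K9me3 peptide was read by AlphaScreen. Buffer was PBS pH 7.4 with 0.01% Tween-20. Incubations ran 30 min at room temperature, with 10 ug/mL donor/acceptor beads.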
BAZ2B block = inhibitors of human BAZ2B bromodomain; AlphaScreen BAZ2B-H3K14Ac peptide displacement; actives 4.4% (n = 360,000); AID 504333; Q9UIF8; Potency, µM (series often up to 114 µM), inactives show at the highest dose activity change, negative = inhibition, hits mostly inhibitors; note: % is set by controls: 0 for no effect and ±100 for the full control effect; nearly all actives have a fitted effect of over 60% in size
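AlphaScreen displacement: compounds (up to 110uM) incubated 30 min at room temperature with a preformed 50 nM BAZ2B/50 nM biotinylated H3K14Ac peptide complex in PBS pH 7.4 with Tween-20. Donor and acceptor beads at 10 ug/mL final added, 20 min light-protected before reading.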
JMJD2A Tudor inh = inhibitors of human JMJD2A Tudor domain; Potency, µM (titrated, usually from 114 µM), for the others: at the highest dose activity change, negative = inhibition, most hits filed as inhibitors; actives 4.4% (n = 390,000); AID 504339; O75164; AlphaScreen JMJD2A-Tudor / H3K4me3 peptide binding; note: % is set by controls: 0 for no effect and ±100 for the full control effect; nearly all actives have a fitted effect of over 50% in size
Starred values were filed as active, the others as inactive; ? = inconclusive; / = not tested or not shown; ! = not confirmed by another sample; [ ] = another dose, or the depositor's remark. Calls come from the whole dose curve; as a rule, active = well fitted curve in the direction sought with a large enough effect; inconclusive = small, poorly fitted or top-dose-only effect, or another doubt; inactive = no such curve, though single readings can be large; an effect the other way counts as inactive or inconclusive. Potency is the fitted concentration of half-maximal effect.

SMILES | PLK1 PBD inh | VDR inh | L3MBTL1 block | HP1b chromo inh | BAZ2B block | JMJD2A Tudor inh
Cc1cc(NC(=O)c2cccn2-c2nnc(N3CCCCC3)s2)ccc1Br | / | 14% | / | 8% | 71µM* | ?
CCN(c1ccccc1)S(=O)(=O)c1ccc(Cl)c(NC(=O)CN(C)C2CCN(C)CC2)c1 | 4% | 13% | / | ? | 22µM* | ?
COc1cc(C(=S)N2CCOCC2)cc(OC)c1OC(=O)c1ccccc1[N+](=O)[O-] | -16% | -10% | -3% | 5% | -28% | -32%
COc1ccccc1NC(=S)NCc1ccc(S(N)(=O)=O)cc1 | -20% | -16% | 7% | 17% | 7% | 0%
CCC1NC(=S)N(C2CCCCC2)C1=O (stereo not drawn) | -14% | 6% | -4% | 7% | 4% | -22%
CCCc1cc(C(N)=O)c(NC(=O)C2CCCO2)s1 (stereo not drawn) | 11µM* | -28% | -14% | -34% | 6% | ?
C#CCOCCOCCOCCNc1nc(N2CCN(C(=O)[C@H](CCC(=O)O)n3cc(C(N)Cc4ccc(O)cc4)nn3)CC2)nc(N2CCN(C(=O)[C@H](Cc3cc4ccccc4[nH]3)n3cc(C(N)[C@H](C)CC)nn3)CC2)n1 (stereo partly drawn) | 0% | -10% | ? | 15% | 50µM* | 45µM*
O=C(NC[C@H](O)c1ccccc1)c1ccccc1 | / | 2% | / | / | / | /
CC(C)=CCc1c(O)cc2oc3c(CC=C(C)C)c(O)c(O)c(CC=C(C)C)c3c(=O)c2c1O | -21% | -11% | / | 4% | 50µM* | 50µM*
Cn1c(=O)n(C)c2cc(NS(=O)(=O)c3ccc(Br)cc3)c(NCc3ccccc3)cc21 | / | -13% | / | -1% | -28% | ?
CCS(=O)(=O)N1CCc2cc(C(=O)Nc3cc(Cl)ccc3C)ccc21 | / | 9% | / | 4% | -20% | ?
Cc1cnc2c3c(cc(Cl)c2c1)-c1ccccc1S(=O)(=O)N3 | / | ? | / | -17% | / | 20µM*
COc1ccc2oc(=O)c(C(=O)NCc3ccc(F)cc3)cc2c1 | -4% | -5% | -4% | 40% | 3% | -7%
CCN(Cc1ccncc1)C(=O)c1cc(COc2c(F)cccc2F)on1 | 30µM* | ? | / | 19% | 1% | ?
COc1ccc(-n2cnc(=S)[nH]c2=S)cc1 | ? | 28µM* | / | ? | / | -34%
CN(CCOc1ccccc1Cl)Cc1ccccc1 | 9% | 11% | 2% | ? | 56µM* | 22µM*
CC(=O)Nc1ccc(S(=O)(=O)NC2=NCN(C(C)C)CN2)cc1 | / | -4% | / | 11% | -14% | 6%
COc1ccc(NC(=O)CSc2cn[nH]n2)c(OC)c1 | -18% | -9% | / | 27% | -2% | -13%
Cc1ccc(C(=O)COC(=O)c2cc(=O)[nH]c3ccccc23)cc1C | -6% | -2% | 3% | ? | 50µM* | -33%
COc1cc(CN2CCc3ccccc3C2)cc([N+](=O)[O-])c1O | 0% | -18% | -22% | ? | ? | 22µM*
CC(C)(C)c1ccc(C(=O)Nc2onc3c2CCCC3)cc1 | / | 10% | / | 39% | 1% | -18%
N#Cc1c(Sc2ncc(C(F)(F)F)cc2Cl)nsc1C/C=N\OCc1ccccc1Br | 3% | -30% | / | -22% | 45µM* | ?
O=C(CNC(=O)OCc1ccccc1)NCC(=O)Oc1ccc([N+](=O)[O-])cc1 | 12µM* | -27% | / | 45% | / | -12%
O=C1c2cc(O)cc(O)c2C(=O)c2c1cc(O)c([C@@H](CO)CCO)c2O | -23% | -12% | / | ? | / | 79µM*
Cc1c(NC(=O)CN2C(=O)NC3(CCC(C)CC3)C2=O)c(=O)n(-c2ccccc2)n1C (stereo not drawn) | -10% | -4% | / | 10% | -3% | -15%
SMILES | PLK1 PBD inh | VDR inh | L3MBTL1 block | HP1b chromo inh | BAZ2B block | JMJD2A Tudor inh
COc1ccc(OC)c(CC(NC(C)=O)C(=O)NC2CCN(c3nc(OC)nc(OC)n3)CC2)c1 (stereo not drawn) | -8% | -13% | 8% | 14% | -9% | -15%
COc1ccc(CCn2c(C)c(C(C)=O)c3cc(OC(=O)c4ccco4)ccc32)cc1OC | 24µM* | 4% | / | -30% | -34% | -13%[11.4 µM]
COc1ccccc1CN1CCC(CNS(=O)(=O)c2cc(-c3onc(C)c3C)ccc2OC)CC1 | 3% | 6% | / | 13% | ? | -28%
O=C(Nc1cccc(C(F)(F)F)c1)c1cc2ncc(Br)cn2n1 | -9% | 10% | / | 19% | ? | -17%
O=C(Cc1ccc([N+](=O)[O-])cc1)N1N=C(c2ccncc2)CC1(O)C(F)(F)F (stereo not drawn) | 27µM* | ? | -2% | 9% | / | ?
COC(=O)c1cccc(-n2sc3ccccc3c2=O)c1 | 2.7µM* | ? | -3% | -28% | 6.3µM* | 14µM*
CCOc1cc(CN2CCCCC2)ccc1OC | -20% | -18% | -10%[11.4 µM] | 10% | 4% | -14%
CCOC(=O)c1sc2nc(C)n(N)c(=O)c2c1C | 4% | 2% | 6% | 16% | -3% | -8%
Cc1ccc(C2C3=C(CCCC3=O)Nc3[nH]c(=S)[nH]c(=O)c32)cc1 (stereo not drawn) | ? | 89µM* | 2% | -32% | 79µM* | 10µM*
COc1ccccc1C1CCN(c2ccc(CO)cc2[N+](=O)[O-])CC1 | -10% | -9% | -20% | ? | ? | 56µM*
O=C(O)Cc1csc(NC(=O)CSc2cccc(C(=O)O)n2)n1 | -10% | 9% | / | -18% | -39% | 89µM*
c1cc2c(cc1C1CCCCC1)c1c3n2CCN[C@H]3CCC1 | / | -13% | / | / | / | /
CCCCn1c(-c2csc3c2CCC(C)C3)n[nH]c1=S (stereo not drawn) | -9% | 2% | -6% | 6% | -7% | -27%
O=c1ccc2cc(S(=O)(=O)N3CCOCC3)ccc2o1 | -8% | 8% | -3% | 12% | -12% | 0%
O=C1CC(c2ccccc2)Cc2[nH]c(=O)c(-c3nc(-c4ccc(Cl)cc4)cs3)cc21 (stereo not drawn) | / | -13% | / | 54% | 6% | 10%
COc1ccc(C(=O)Oc2ccc(C(c3c(C)[nH][nH]c3=O)c3c(C)[nH][nH]c3=O)cc2)cc1 | / | -25% | / | 3% | -29% | -36%
CC(=O)c1sc(Nc2ccccn2)nc1C | -3% | 6% | -2% | 28% | 50µM* | 10%
O=C1NC(=S)S/C1=C\C=C\c1ccc([N+](=O)[O-])o1 | 21µM* | 16% | / | ? | 11µM* | 16µM*
O=C(c1cc(-c2ccc(O)cc2)on1)N1CCN(c2ccccc2)CC1 | 34µM* | 0% | / | -22% | ? | 56µM*
Cc1ccc(OCC(=O)Nc2ccc3nc(SCCOc4ccccc4)sc3c2)cc1 | / | 0% | / | 30% | -11% | -11%
Cc1ccc(N(CC(=O)N2CCN(c3cc(Cl)ccc3C)CC2)S(=O)(=O)c2c(C)noc2C)cc1 | / | -24% | / | 32% | / | -7%
COc1ccc(OC(C)C(=O)Nc2ccc(F)cc2F)cc1 (stereo not drawn) | 21µM* | 3% | 7% | 5% | -1% | -2%[11.4 µM]
COC(=O)C[C@H]1CC[C@@H](NC(=O)Nc2c(C)noc2C)[C@@H](CO)O1 | 2% | / | / | / | / | /

Screening results from PubChem BioAssay.
